ELG1 repair inh: ELG1-dependent DNA repair inhibition; HEK293T ELG1-luciferase reporter, luminescence, 16 h; DNA damage induced by 5-fluorouridine; Potency, µM (doses to about 46.1 µM), without a hit: at the highest dose activity change, negative = inhibition, hits mostly inhibitors; 2.3% of 330,000 active; note: % is set by controls: 0 for no effect and ±100 for the full control effect; nearly all actives have a fitted effect of over 55% in size
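Quantitative HTS, concentration-response format. 2,000 cells/well co-treated with 5-fluorouridine and compound, 16 hr in 5% CO2 at 37 °C; ONE-Glo luminescence read after 30 min.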
KB-3-1 tox: kills parental KB-3-1 adenocarcinoma cells; KB-3-1 viability, CellTiter-Glo ATP luminescence, 72 h; Potency, µM (series often up to 46.1 µM), usual class: cytotoxic; 1.4% of 400,000 active; note: % is set by controls: 0 for no effect and ±100 for the full control effect; nearly all actives have a fitted effect of over 60% in size
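KB-3-1 parental drug-naive adenocarcinoma cells in DMEM/10% FBS, incubated 72 h at 37 C with pin-transferred compounds across a concentration series. Viability by CellTiter-Glo luminescence; concentration-response curves fitted after normalization.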
MCF10A rerep: DNA re-replication induction in MCF 10a cells | MCF 10A DNA re-replication, Hoechst nuclear intensity, 48 h | Potency, µM (titrated, usually from 46.1 µM), for inactives: at the highest dose activity, positive = re-replication, actives largely listed as activators | 2.9% of 350,000 active; note: % of control where 0% means no effect; nearly all actives have a fitted effect of over 50% in size
KB-V1 cytotox: kills drug-selected multidrug resistant KB-V1 cells | KB-V1 MDR cells viability, CellTiter-Glo, 72 h | 3.4% of 400,000 active | Potency, µM (highest dose often 46.1 µM), hits mostly cytotoxic; note: % is set by controls: 0 for no effect and ±100 for the full control effect; nearly all actives have a fitted effect of over 60% in size
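Cytotoxicity via CellTiter-Glo luminescence after 72 h compound exposure at 37 degrees C. Cells: drug-selected KB-V1 line, DMEM phenol-red free plus 10% FBS. Compounds tested at multiple concentrations; normalized data fitted to concentration-effect curves.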
SW480 rereplic: induces DNA re-replication in SW480 colon adenocarcinoma cells; Potency, µM (series often up to 46.1 µM), inactives show at the highest dose re-replication activation, most hits filed as activators; AID 624297; 1.8% of 340,000 active; SW480 DNA re-replication, Hoechst DNA content imaging, 48 h; note: % of control where 0% means no effect; nearly all actives have a fitted effect of over 55% in size
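SW480 cells exposed to compounds for 48 hr at 37 C, 5% CO2, then Hoechst-stained 40 min. Nuclear DNA content imaged by fluorescence scanning (405 nm excitation, 500-530 nm emission); re-replication scored as increased high-intensity nuclei.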
ELG1 FLuc counter: luciferase inhibition in cell-free luciferin readout for ELG1 hits. cell-free firefly luciferase luminescence counter-screen, ViewLux. Potency, µM (series often up to 46.1 µM), without a hit: at the top dose activity change, negative = inhibition, usual class: inhibitors. shares compounds with ELG1 repair inh. 3% of 350 active. AID 624247; note: % is set by controls: 0 for no effect and ±100 for the full control effect
ELG1-Luc inh: inhibits ELG1-dependent DNA repair in HEK293T cells, confirmed; shares compounds with ELG1 repair inh; HEK293T ELG1-luciferase levels, luminescence; cells co-treated with 5-fluorouridine; Potency, µM (doses to about 46.1 µM), for the others: at the top dose activity change, negative = inhibition, usual class: inhibitors; 68% of 670 active; AID 624248; note: % is set by controls: 0 for no effect and ±100 for the full control effect; nearly all actives have a fitted effect of over 55% in size
ELG1 MMS Luc: inhibits ELG1-dependent repair under MMS stimulation in HEK293T cells. shares compounds with ELG1 repair inh. Potency, µM (doses to about 46.1 µM), for inactives: at the top dose activity change, negative = inhibition, hits mostly inhibitors. 53% of 670 active. HEK293T luciferase-tagged ELG1 level, MMS stimulated. AID 624249; note: % is set by controls: 0 for no effect and ±100 for the full control effect; nearly all actives have a fitted effect of over 60% in size
ELG1 5-FU: confirmation of ELG1 repair inhibitors: viability with 5FU; shares compounds with ELG1 repair inh; cell viability with 5-FU, ELG1-dependent repair; Potency, µM (titrated, usually from 46.1 µM), for inactives: at the highest dose activity change, negative = viability loss, actives largely listed as cytotoxic; 670 tested, under 10 active; AID 624250;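 note: ELG1-luc HEK293T cells cotreated with 5-fluorouridine at 10 µM final; viability measured 16 h after compound addition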
ELG1 MMS cell: confirmation of ELG1 repair inhibitors: viability with MMS | shares compounds with ELG1 repair inh | Cell viability with MMS, ELG1-dependent DNA repair | Potency, µM (titrated, usually from 46.1 µM), inactives show at the top dose activity change, negative = viability loss, hits mostly cytotoxic | 33% of 670 active;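 note: ELG1-luc HEK293T cells co-treated with 10 µM MMS; viability read 16 h after compound addition; % is set by controls: 0 for no effect and ±100 for the full control effect; nearly all actives have a fitted effect of over 60% in size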
ELG1 unstim viab: counter-screen for ELG1 repair inhibitors: unstimulated cell viability | shares compounds with ELG1 repair inh | cell viability counter-screen, unstimulated, luminescence | Potency, µM (series often up to 45.9 µM), for inactives: at the top dose activity change, negative = loss of viability, hits mostly cytotoxic | 8% of 900 active | AID 624252;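 note: compound exposure lasted 16 hours before reading; % is set by controls: 0 for no effect and ±100 for the full control effect; nearly all actives have a fitted effect of over 55% in size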
FLuc enzyme: counter-screen for ELG1 repair inhibitors: firefly luciferase inhibition. shares compounds with ELG1 repair inh. purified firefly luciferase, luminescence counter-screen. Potency, µM (doses to about 57.5 µM), without a hit: at the top dose activity, negative = inhibition, hits mostly inhibitors. 10% of 350 active; note: % is set by controls: 0 for no effect and ±100 for the full control effect
An asterisk follows results filed as active; [ ] = remark or other dose. In the library only some 8.1% were active in any assay of this set; here they are far more common. Calls come from the whole dose curve; as a rule, active = well fitted curve in the direction sought with a large enough effect; inconclusive = small, poorly fitted or top-dose-only effect, or another doubt; inactive = no such curve, though single readings can be large; an effect the other way counts as inactive or inconclusive. Potency is the fitted concentration of half-maximal effect.

How did CCOc1ccc(C(C(=O)NC2CCCC2)N(C(=O)c2snc(C(N)=O)c2N)c2cccc(O)c2)cc1 (configuration not stated) do in these assays?
ELG1 repair inh: 4.6µM*; KB-3-1 tox: inactive; MCF10A rerep: 16%; KB-V1 cytotox: inactive; SW480 rereplic: 16%; ELG1-Luc inh: 2µM*; ELG1 MMS Luc: inconclusive; ELG1 5-FU: inconclusive; ELG1 MMS cell: -8%; ELG1 unstim viab: inconclusive

Results for CC(=O)Nc1cccc(NC(=O)CSc2ccc(-c3ccccn3)nn2)c1 ?
ELG1 repair inh: 4%; KB-3-1 tox: inactive; MCF10A rerep: inconclusive; KB-V1 cytotox: inconclusive; SW480 rereplic: inconclusive

What do the screens show for `CCOC(=O)C1CCN(C(=O)Nc2ccc3nc(-c4ccco4)c(-c4ccco4)nc3c2)CC1`?
ELG1 repair inh: inconclusive; KB-3-1 tox: inactive; MCF10A rerep: inconclusive; KB-V1 cytotox: inactive; SW480 rereplic: -6%

Results for Cc1cc(C(=O)COC(=O)C23CC4CC(CC(O)(C4)C2)C3)c(C)n1C ?
ELG1 repair inh: inconclusive; KB-3-1 tox: inactive; MCF10A rerep: 6%; KB-V1 cytotox: inactive; SW480 rereplic: -3%; ELG1 unstim viab: 4%

What do the screens show for `Cc1cc(C(=O)CSc2nc(N)cc(=O)[nH]2)c(C)n1-c1ccc(OC(F)F)cc1`?
ELG1 repair inh: inconclusive; KB-3-1 tox: inconclusive; MCF10A rerep: 6%; KB-V1 cytotox: inconclusive; SW480 rereplic: -3%; ELG1-Luc inh: -6%; ELG1 MMS Luc: 1.6µM*; ELG1 5-FU: -16%; ELG1 MMS cell: 1.6µM*; ELG1 unstim viab: inconclusive

How did COc1ccc(-c2nn(-c3ccccc3)cc2/C=C/C(=O)N2CCOCC2)cc1OC do in these assays?
ELG1 repair inh: 1.5µM*; KB-3-1 tox: inactive; MCF10A rerep: -13%; KB-V1 cytotox: inactive; SW480 rereplic: -1%; ELG1-Luc inh: 1.4µM*; ELG1 MMS Luc: -16%; ELG1 5-FU: inconclusive; ELG1 MMS cell: -10%; ELG1 unstim viab: inconclusive

How did O=C(NCC(=O)N(c1ccc(F)cc1)C(C(=O)NC1CCCC1)c1ccncc1)c1ccco1 (configuration not stated) do in these assays?
ELG1 repair inh: -4%; KB-3-1 tox: inactive; MCF10A rerep: 11%; KB-V1 cytotox: inactive; SW480 rereplic: -2%

Results for Cc1cc(C)c(C#N)c(SCC(=O)Nc2cc(C)on2)n1 ?
ELG1 repair inh: inconclusive; KB-3-1 tox: inactive; MCF10A rerep: inconclusive; KB-V1 cytotox: 8.2µM*; SW480 rereplic: inconclusive; ELG1 unstim viab: -4%
